High-throughput results: PubChem BioAssay, The Scripps Research Institute Molecular Screening Center
ULK1 inh: inhibitors of human ULK1 kinase; AlphaScreen Atg13 phosphorylation by ULK1, luminescence; inhibition, % at 5.96 µM; 30,000 tested, 1.9% active; AID 1259251; in the data active = inhibition above about 43%;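 note: 0% = median of compound wells and 100% = no enzyme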
Target sequence (O75385 whole entry, looked up): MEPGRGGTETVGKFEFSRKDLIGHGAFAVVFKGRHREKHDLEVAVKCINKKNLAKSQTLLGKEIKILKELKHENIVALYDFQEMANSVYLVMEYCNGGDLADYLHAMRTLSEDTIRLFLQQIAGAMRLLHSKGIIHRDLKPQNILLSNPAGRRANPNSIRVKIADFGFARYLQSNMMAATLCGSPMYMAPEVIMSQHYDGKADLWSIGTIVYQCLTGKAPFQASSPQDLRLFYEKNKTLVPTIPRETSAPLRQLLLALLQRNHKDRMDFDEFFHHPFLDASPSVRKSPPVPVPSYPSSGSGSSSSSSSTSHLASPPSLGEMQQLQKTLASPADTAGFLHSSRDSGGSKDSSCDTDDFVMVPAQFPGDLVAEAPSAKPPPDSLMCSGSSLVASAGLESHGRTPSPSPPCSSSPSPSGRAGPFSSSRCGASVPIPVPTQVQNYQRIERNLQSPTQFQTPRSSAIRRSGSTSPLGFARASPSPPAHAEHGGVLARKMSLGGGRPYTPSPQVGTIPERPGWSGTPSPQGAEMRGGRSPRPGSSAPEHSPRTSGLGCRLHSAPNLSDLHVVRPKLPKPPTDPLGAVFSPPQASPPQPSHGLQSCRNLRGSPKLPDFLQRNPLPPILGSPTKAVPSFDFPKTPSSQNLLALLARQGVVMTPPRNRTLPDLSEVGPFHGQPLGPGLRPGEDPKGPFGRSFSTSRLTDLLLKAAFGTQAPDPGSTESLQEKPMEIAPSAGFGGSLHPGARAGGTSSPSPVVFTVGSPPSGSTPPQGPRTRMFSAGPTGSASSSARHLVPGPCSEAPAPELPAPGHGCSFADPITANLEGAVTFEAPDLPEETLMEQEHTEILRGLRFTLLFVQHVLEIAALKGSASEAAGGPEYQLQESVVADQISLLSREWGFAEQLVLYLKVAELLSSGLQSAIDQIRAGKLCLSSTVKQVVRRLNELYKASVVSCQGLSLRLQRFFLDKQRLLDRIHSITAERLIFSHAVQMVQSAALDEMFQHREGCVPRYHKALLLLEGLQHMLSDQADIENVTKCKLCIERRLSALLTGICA
ASK1 inh: inhibitors of human ASK1 kinase; Q99683; AlphaScreen MKK6 phosphorylation by ASK1, luminescence; inhibition, % at 7.44 µM; 22,000 tested, 0.99% active; in the data active = inhibition above about 35%;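 note: 0% = median of compound wells and 100% = no enzyme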
TruHits interf: interferes with AlphaScreen TruHits signal in ASK1 counter-screen; shares compounds with ASK1 inh; AlphaScreen TruHits beads, signal interference counterscreen; IC50, µM; 220 tested, 20% active;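 active = IC50 of 10 µM or lower in the counterscreen; inactive = IC50 above 10 µM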;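 note: loss of AlphaScreen light from TruHits beads alone with no ASK1 enzyme present; potency of signal reduction so a low IC50 flags an assay artifact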
An asterisk follows results filed as active; ! = not active in a repeat. Rows were chosen to be rich in hits. Some 2.5% of all compounds tested hit in one or more screens of this group.

For CCN(CC)c1nc(Nc2ccc(N3CCOCC3)cc2)nc(Nc2ccc(-n3ccnc3)cc2)n1 the results were ULK1 inh -24, ASK1 inh 41* and TruHits interf 6*.
Screening Cc1ccccc1OCc1nc2ccc(-c3cn[nH]c3)cc2c(=O)[nH]1 returned ULK1 inh -14 and ASK1 inh 14.
Screening CNC(=O)C(C)Oc1ccc(Cl)cc1Cl (stereo not drawn) returned ULK1 inh -2.
Screening CCN(CC)CCNC(=O)c1ccccc1O returned ULK1 inh 4.
O=C(NCc1nc(-c2ccncc2)n[nH]1)c1cccs1 was read as ULK1 inh -1 and ASK1 inh 4.
`Nc1cccc(-c2ncc(C(=O)Nc3ccc(N4CCOCC4)cc3)s2)c1` gave ULK1 inh -10 and ASK1 inh 3.
Screening COc1cc(Nc2nc(Nc3ccc(N4CCOCC4)cc3)c3ncn(Cc4ccc(C(F)(F)F)cc4)c3n2)cc(OC)c1OC returned ULK1 inh 4, ASK1 inh 37* and TruHits interf >18.
For CCCCNC(=O)c1nn2c(c1Cl)NC(c1ccco1)CC2C(F)(F)F (stereo not drawn) the results were ULK1 inh -7.
Screening CC(=O)Nc1ccc(Nc2nc(N3CCN(c4ccccn4)CC3)nc3c2ncn3Cc2ccc(C(F)(F)F)cc2)cc1 returned ULK1 inh -58 and ASK1 inh 6.
For CC(C)n1cnc2c(Nc3ccccc3)nc(N3CCN(c4ccccn4)CC3)nc21 the results were ULK1 inh 16 and ASK1 inh 32.
For O=C(Nc1ccc(N2CCOCC2)cc1)c1cnc(NCCCN2CCCC2=O)s1 the results were ULK1 inh 56* and ASK1 inh -5.
`O=C(Cc1ccc(Br)cc1)N[C@@H]1CCN(C(=O)c2ccc3[nH]ncc3c2)C1` gave ULK1 inh -3 and ASK1 inh 0.
Screening OCCNc1nc(Nc2ccc(-n3ccnc3)cc2)nc2nc[nH]c12 returned ULK1 inh 56* and ASK1 inh -60.
`COc1cc2nc(Nc3cccc(N(C)C)c3)nc(Nc3ccc(NC(C)=O)cc3)c2cc1OC` gave ULK1 inh 5, ASK1 inh 55* and TruHits interf 8.7*.
O=C1CCCN1CCCNc1nc(Nc2ccc(N3CCOCC3)cc2)nc2c1ncn2Cc1ccc(C(F)(F)F)cc1 was read as ULK1 inh -9 and ASK1 inh 12.
CN1CCN(C(=O)c2ccc(-c3nc(Nc4ccc(Oc5ccccc5)cc4)c4ncn(CCN5CCCC5=O)c4n3)cc2)CC1 was read as ULK1 inh -12 and ASK1 inh -4.
`CC(C)n1cnc2c(Nc3ccc(N4CCOCC4)cc3)nc(Nc3ccc(N4CCOCC4)cc3)nc21` gave ULK1 inh 32 and ASK1 inh 21.
For CC(C)n1cnc2c(Nc3ccc(Oc4ccccc4)cc3)nc(N3CCOCC3)nc21 the results were ULK1 inh 17, ASK1 inh 42* and TruHits interf >20.
COc1cc(Nc2nc(-c3ccc(C(=O)NC4CC4)cc3)nc3c2ncn3C2CCCCC2)cc(OC)c1OC was read as ULK1 inh 16 and ASK1 inh 34.
`COc1ccc(-c2nc(Nc3ccc(N4CCOCC4)cc3)c3ncn(Cc4ccc(C(F)(F)F)cc4)c3n2)cc1` gave ULK1 inh -6 and ASK1 inh 2.
For CNC(=O)c1cncnc1Nc1cc(NC(=O)Cc2ccc(OC)cc2)ncc1C(F)(F)F the results were ULK1 inh 15 and ASK1 inh 26.
Screening CC(C)CNC(=O)c1ccc2c(c1)CC(c1nc3ncc(-c4ccnc(N)n4)cc3[nH]1)CO2 (stereo not drawn) returned ULK1 inh 23, ASK1 inh 42* and TruHits interf >19.
CCCNc1nc(Nc2ccc(-n3ccnc3)cc2)nc2nc[nH]c12 was read as ULK1 inh 41 and ASK1 inh -45.
FC(F)(F)c1cc(-c2ccnc(Nc3ccc(N4CCOCC4)cc3)n2)cc(N2CCOCC2)c1 was read as ULK1 inh 16, ASK1 inh 45* and TruHits interf >19.
`CN(C)c1cccc(Nc2nc(NCCN3CCOCC3)c3ncn(-c4ccsc4)c3n2)c1` gave ULK1 inh 1 and ASK1 inh 19.
FC(F)(F)c1ccc(Cn2cnc3c(NC4CCN(Cc5ccccc5)CC4)nc(Nc4ccc(N5CCOCC5)cc4)nc32)cc1 was read as ULK1 inh 6, ASK1 inh 40* and TruHits interf inactive.
For FC(F)(F)c1ccc(Cn2cnc3c(NC4CC4)nc(Nc4ccc(N5CCOCC5)cc4)nc32)cc1 the results were ULK1 inh -11 and ASK1 inh 21.
Screening O=C(NC1CC1)c1ccnc(Nc2ccccc2)c1 returned ULK1 inh -14 and ASK1 inh 5.
Screening Cc1ncn(-c2ccc(Nc3ncc4cccc(-c5cccc6c5ccn6C)c4n3)cc2)n1 returned ULK1 inh -5 and ASK1 inh -5.
Screening c1cncc(CNc2nc(Nc3ccc(N4CCOCC4)cc3)c3ncn(C4CCCCC4)c3n2)c1 returned ULK1 inh 62* and ASK1 inh -22.
CNCC1CCC(N)C(OC2C(N)CC(N)C(OC3OCC(C)(O)C(NC)C3O)C2O)O1 (stereo not drawn) was read as ULK1 inh -7.
For COc1cc(N2CCOCC2)ccc1Nc1ncc(Cl)c(Nc2ccccc2C(=O)NC2CC2)n1 the results were ULK1 inh 12 and ASK1 inh -3.
`FC(F)(F)c1ccc(Cn2cnc3c(Nc4ccc5c(c4)OCO5)nc(N4CCN(c5ccccn5)CC4)nc32)cc1` gave ULK1 inh 12, ASK1 inh 51* and TruHits interf >20.
Screening FC(F)(F)c1ccc(Cn2cnc3c(Nc4ccc(N5CCOCC5)cc4)nc(Nc4ccc(N5CCOCC5)cc4)nc32)cc1 returned ULK1 inh 1 and ASK1 inh 22.
O=C1CCCN1CCn1cnc2c(NCc3ccccc3)nc(N3CCC(N4CCOCC4)CC3)nc21 was read as ULK1 inh 5 and ASK1 inh -9.
Screening NC(=O)c1ccccc1Nc1ccnc(Nc2ccc(N3CCOCC3)cc2)c1 returned ULK1 inh 10 and ASK1 inh 9.
Screening O=C(NC1CCN(Cc2ccccc2)CC1)C1CCN(c2ccc(Nc3cnccn3)nn2)CC1 returned ULK1 inh 0 and ASK1 inh -3.
Cc1ncn(-c2ccc(Nc3ncc4cccc(-c5ccn(C)n5)c4n3)cc2)n1 was read as ULK1 inh 89* and ASK1 inh -74.
For O=C(Nc1cnn(-c2cccc(C(=O)Nc3ccc(N4CCOCC4)cc3)c2)c1)Nc1ccccc1Cl the results were ULK1 inh 3 and ASK1 inh 2.
`c1cc(-n2cnc3c(Nc4ccc(N5CCOCC5)cc4)nc(N4CCN(Cc5ccc6c(c5)OCO6)CC4)nc32)cs1` gave ULK1 inh 19, ASK1 inh 51* and TruHits interf inactive.
Screening Cc1ccc(-c2ncn(-c3ccc(Nc4ncc(F)c(-c5cnn(C)c5)n4)cc3)n2)cn1 returned ULK1 inh -1 and ASK1 inh 18.
For CC(C)n1cnc2c(Nc3ccc(N4CCOCC4)cc3)nc(N3CCN(c4ccccn4)CC3)nc21 the results were ULK1 inh 35, ASK1 inh 36* and TruHits interf inactive.
For Cc1cnc(-c2ccc(C(N)=O)cc2)nc1Nc1ccc(N2CCOCC2)cc1 the results were ULK1 inh 30, ASK1 inh 36* and TruHits interf >20.
